Compound activity: PubChem BioAssay, several laboratories
The full list was thinned out, with hits kept by preference.
AMPAR-TARP mod: modulators of GluA2-stargazin AMPA receptor complexes, primary screen, cell-based, membrane potential dye | AID 1259245, 2017 | calls only at 30 µM | HEK293 GluA2+stargazin, membrane potential dye (FDSS), glutamate EC50; hits were called plate by plate, in both directions | Voltage-dependent calcium channel gamma-2 subunit (Mus musculus) + Glutamate receptor 2 … | actives 3.5% (n = 40,000);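 active = any of four per-well response measures lying three or more SD from its plate-wide compound average, in either direction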
Target sequence (O88602 whole entry, looked up): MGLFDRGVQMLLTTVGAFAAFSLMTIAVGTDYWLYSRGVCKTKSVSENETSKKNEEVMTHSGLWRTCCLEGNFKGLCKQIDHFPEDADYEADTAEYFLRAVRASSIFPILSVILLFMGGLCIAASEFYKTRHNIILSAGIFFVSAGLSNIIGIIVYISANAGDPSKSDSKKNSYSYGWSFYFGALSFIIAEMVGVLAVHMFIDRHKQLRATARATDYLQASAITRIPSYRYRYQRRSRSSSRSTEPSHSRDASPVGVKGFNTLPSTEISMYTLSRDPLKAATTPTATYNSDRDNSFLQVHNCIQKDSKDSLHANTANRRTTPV
Target sequence (P19491 whole entry, looked up): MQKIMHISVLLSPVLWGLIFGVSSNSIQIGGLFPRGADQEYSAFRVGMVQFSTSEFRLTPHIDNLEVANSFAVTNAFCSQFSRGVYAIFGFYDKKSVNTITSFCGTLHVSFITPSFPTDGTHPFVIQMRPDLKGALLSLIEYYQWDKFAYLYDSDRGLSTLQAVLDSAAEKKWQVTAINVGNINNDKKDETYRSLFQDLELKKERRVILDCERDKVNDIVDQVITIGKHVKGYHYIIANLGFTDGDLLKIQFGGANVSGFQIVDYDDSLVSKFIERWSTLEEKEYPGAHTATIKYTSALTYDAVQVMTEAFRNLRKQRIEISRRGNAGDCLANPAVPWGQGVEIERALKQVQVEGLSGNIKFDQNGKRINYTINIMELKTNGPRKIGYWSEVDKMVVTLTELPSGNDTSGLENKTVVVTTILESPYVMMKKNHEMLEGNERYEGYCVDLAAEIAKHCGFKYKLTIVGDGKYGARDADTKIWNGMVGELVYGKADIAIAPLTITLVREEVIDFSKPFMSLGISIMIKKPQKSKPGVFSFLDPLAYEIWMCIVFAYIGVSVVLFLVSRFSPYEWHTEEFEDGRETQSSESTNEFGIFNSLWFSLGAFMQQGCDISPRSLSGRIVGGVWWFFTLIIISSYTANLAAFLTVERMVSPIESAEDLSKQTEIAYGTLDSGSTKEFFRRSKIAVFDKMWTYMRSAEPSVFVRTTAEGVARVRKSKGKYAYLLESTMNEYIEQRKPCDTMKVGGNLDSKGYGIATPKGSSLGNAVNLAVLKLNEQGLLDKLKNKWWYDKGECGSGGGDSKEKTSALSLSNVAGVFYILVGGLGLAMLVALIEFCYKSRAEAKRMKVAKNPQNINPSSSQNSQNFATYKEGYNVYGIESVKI
GIRK2 activator: activators of NPY4-receptor-primed GIRK2 channels, summary, cell-based, HEK293, thallium flux; HEK293 GIRK2/NPY4 cells, thallium flux fluorescence; activation (% efficacy), % for hits at 75 µM; 34,000 tested, under 10 active; AID 1259324, 2017;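 active = primary screen hit, no activity in plain HEK293 cells, and in GIRK2-only cells above 5% efficacy rising with concentration; inactive = the rest, including fluorescent compounds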;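 also: efficacy is normalized control-subtracted fluorescence 15 s after thallium addition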
Numbers without * were called inactive; i = inactive; . = not tested or not shown; + = active, no number.

SMILES	AMPAR-TARP mod	GIRK2 activator
O=C(Nc1cc(-c2ccccc2)nn1CCO)c1ccsc1	i	i
COc1ccc(NC(=O)Cn2c(C)cc(C)c(-c3nc(-c4ccc(Cl)cc4)no3)c2=O)cc1	i	.
CCOC(=O)CCC(=O)NCC1(c2ccc(OC)cc2)CCCC1	i	i
COc1ccc(N2CC(NC(=O)c3ccccc3C(F)(F)F)CC2=O)cc1 (stereo unspecified)	+	.
Cc1cc([N+](=O)[O-])ccc1NC(=O)c1ccc(=O)n(Cc2ccccc2)c1	i	i
Cc1ccc(S(=O)(=O)c2nc(-c3ccccc3C)oc2N2CCC(C(N)=O)CC2)cc1	i	i
COc1ccc(CCNC(=O)C(=O)c2cn(CC(=O)N3CCCCC3)c3ccccc23)cc1	i	.
COC(=O)c1c(NC(=O)Cc2ccc(F)cc2)sc2c1CCN(C(C)C)C2	+	i
COCC(C)NC(=O)CCn1cnc2c(cnn2C(C)(C)C)c1=O (stereo unspecified)	i	i
CCCCn1c(SCc2nc(-c3cc(OC)cc(OC)c3)no2)nc2ccsc2c1=O	i	i
O=C(CCCn1c(=S)[nH]c2ccc(Br)cc2c1=O)N1CCN(c2ccccc2)CC1	i	i
Cc1ccc(S(=O)(=O)CCCC(=O)Nc2ccccc2Oc2ccccc2)cc1	+	i
CCN1CCN(CC(O)COCc2ccc(Cl)cc2)CC1 (stereo unspecified)	i	i
O=C(Cn1c(-c2cnccn2)nc2ccccc21)Nc1ccc(F)c(Cl)c1	+	i
COC1CS(=O)(=O)CC1OC (stereo unspecified)	+	.
Cc1cccc(Cn2c(C3CC(=O)N(C(C)(C)C)C3)nc3ccccc32)c1 (stereo unspecified)	+	.
CC(c1ccccc1)n1c(N2CCOCC2)nc2c1c(=O)n(C)c(=O)n2C (stereo unspecified)	i	i
CC(C)S(=O)(=O)c1cccc(C(=O)Nc2sc3c(c2C(N)=O)CCCC3)c1	i	i
COc1cc2cc(CNc3ccccc3)c(=O)n(CC(=O)Nc3ccc4c(c3)OCO4)c2cc1OC	+	.
CC1CCN(CC(O)COCCOc2ccc(C(C)C)cc2)CC1 (stereo unspecified)	.	i
CC(C)(C)c1ccc(S(=O)(=O)Nc2ccc3c(c2)N(C(=O)C2CC2)CC3)cc1	+	i
Cc1cc(-c2nnc(NC(=O)c3ccc(S(=O)(=O)N(C)C4CC4)cc3)o2)nn1C	i	i
O=C(CCCS(=O)(=O)c1ccc(Cl)cc1)Nc1ccc([N+](=O)[O-])cc1	+	.
COc1ccc(OC)c(S(=O)(=O)Nc2ccc(CC(=O)N3CCOCC3)cc2)c1	i	i
Cc1cccc(Cn2c(=O)c3nscc3n(CC(=O)Nc3ccccc3C)c2=O)c1	i	i
SMILES	AMPAR-TARP mod	GIRK2 activator
COc1ccc(CCNC(=O)CC2CCCCN2S(=O)(=O)c2ccc(OC)cc2)cc1 (stereo unspecified)	i	.
COc1ccc(Cl)c(NC(=O)c2sc3nc(-c4cccnc4)ccc3c2N)c1	i	.
Nc1ccc2c3c(cccc13)C(=O)N(c1ccccc1)C2=O	+	.
O=C(Nc1ccc(Nc2ccccc2)cc1)c1ccoc1	+	i
COc1nn(C)cc1-c1nnc(SCC(=O)N(C)c2ccccc2)n1C	i	i
O=S(=O)(NCC1(O)CCc2ccccc21)c1ccc(Cl)s1 (stereo unspecified)	.	i
COc1ccc(C)c2sc(NC(=O)c3cc(C)no3)nc12	+	i
COc1ccc(S(=O)(=O)CC(=O)Nc2ccccc2Oc2ccccc2)cc1	+	i
O=C(Nc1ccc(-n2cnnn2)cc1)C1COCC(=O)N1Cc1ccccc1 (stereo unspecified)	i	i
COc1ccccc1CNC(=O)CC1CCCCN1S(=O)(=O)c1ccc(C)cc1 (stereo unspecified)	+	.
COc1ccc(S(=O)(=O)N2CCCOC2CNC(=O)C(=O)NC2CCCC2)cc1C (stereo unspecified)	i	.
NC(=O)CSc1nc(-c2ccccc2)c(NC(=O)CC2CCCC2)s1	+	i
COc1cccc(CNC(=O)CN2CCN(Cc3ccc(F)cc3Cl)S2(=O)=O)c1	i	i
CCCc1ccc(S(=O)(=O)NCC2CCN(C3CCCC3)CC2)cc1	+	.
CSc1ccc(CC(=O)Nc2ccc([N+](=O)[O-])cc2)cc1	+	.
CCOc1ccc(C(=O)Nc2cccc(-c3cnc4n3CCC4)c2)cc1	+	i
Cc1ccc(-c2nnc(NC(=O)c3ccc(S(=O)(=O)C(C)C)cc3)o2)cc1C	i	i
COc1ccc2nc(-c3cccc(NC(=O)c4c(F)cccc4F)c3)cn2n1	i	i
O=C(NCC1CCN(Cc2cccs2)CC1)c1cc(Cl)ccc1Cl	.	i
Cc1c(Cl)cccc1S(=O)(=O)NCC(O)c1ccc(C(F)(F)F)cc1 (stereo unspecified)	+	i
CCCC(CCC)C(=O)N1CCN(c2nccn2CC)CC1	+	i
Cn1cccc1C(O)CNC(=O)Nc1cccc(C(F)(F)F)c1 (stereo unspecified)	i	i
CCOc1ccc(Br)cc1S(=O)(=O)Nc1ncccc1C	.	i
CCOC(=O)c1ccccc1NC(=O)Cn1cc(-c2ccccc2)c2ncn(CCOC)c(=O)c21	+	i
COc1ccc(S(=O)(=O)N2CCSC2c2ccc(Br)cc2)cc1 (stereo unspecified)	i	.
SMILES	AMPAR-TARP mod	GIRK2 activator
COc1ccc(CCC(=O)NCCOc2ccc3nnc(-c4ccc(F)cc4)n3n2)cc1	i	i
O=C(NC1CCCCC1)N(CCc1ccccc1)Cc1ccccn1	i	i
O=C(NCC1CCN(c2ncccn2)CC1)c1c(F)cccc1F	i	i
CSc1ccccc1CN1CCC(CNC(=O)/C=C/c2ccccc2)CC1	+	i
CC(=O)N1CCN(c2oc(-c3ccccc3)nc2S(=O)(=O)c2ccccc2)CC1	i	i
C#CCn1c(=NC(=O)C2CCCN(S(C)(=O)=O)C2)sc2cc(CC)ccc21 (stereo unspecified)	i	i
COc1cc(NC(=O)c2cccc(N3C(=O)NC4CC3(C)Oc3ccccc34)c2)cc(OC)c1OC (stereo unspecified)	i	i
O=C(NCCCN1CCOC(c2ccccc2)C1)C1CCCCC1 (stereo unspecified)	i	i
CC(C)N(C(=O)Cn1c(C2CC(=O)N(Cc3ccc(F)cc3)C2)nc2ccccc21)c1ccccc1 (stereo unspecified)	i	i
C=CCN1C(=O)SC(CC(=O)Nc2ccc(C(=O)OC)cc2)C1=O (stereo unspecified)	i	i
COc1ccc2nc(N(CCN3CCOCC3)C(=O)c3ccc4c(c3)OCCO4)sc2c1	+	.
Cc1ccc(C(C)C)c(OCCCn2c(CCCO)nc3ccccc32)c1	i	i
